CYP2C19 activ = activators of human cytochrome P450 2C19; AID 1025; 96,000 tested, under 10 active; P33261; recombinant CYP2C19, luciferin-H EGE luminescence; hits give high values; 0 = fully inhibited enzyme, 1 = untreated enzyme; activation factor at 5 µM;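 active means activation factor of at least 2 at 5 µM in the primary screen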;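 further: 0 = wells with 2.5 mM tranylcypromine and 1 = vehicle-only wells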
PostGolgi ctrl = inhibits growth of the yeast control strain; efflux-deficient yeast background strain, growth absorbance A615, 16 h; 98,000 tested, 5% active; inhibition, % at 10 µM
CYP2C9 inh = human CYP2C9 inhibition. P11712. CYP2C9 Supersomes, luciferin-H conversion, luminescence. inhibition, % at 5 µM. 96,000 tested, 20% active;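 active means blocking of liver enzyme CYP2C9 beyond about 50% at 5 µM, limit read from the data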
Target sequence (P11712 whole entry, looked up): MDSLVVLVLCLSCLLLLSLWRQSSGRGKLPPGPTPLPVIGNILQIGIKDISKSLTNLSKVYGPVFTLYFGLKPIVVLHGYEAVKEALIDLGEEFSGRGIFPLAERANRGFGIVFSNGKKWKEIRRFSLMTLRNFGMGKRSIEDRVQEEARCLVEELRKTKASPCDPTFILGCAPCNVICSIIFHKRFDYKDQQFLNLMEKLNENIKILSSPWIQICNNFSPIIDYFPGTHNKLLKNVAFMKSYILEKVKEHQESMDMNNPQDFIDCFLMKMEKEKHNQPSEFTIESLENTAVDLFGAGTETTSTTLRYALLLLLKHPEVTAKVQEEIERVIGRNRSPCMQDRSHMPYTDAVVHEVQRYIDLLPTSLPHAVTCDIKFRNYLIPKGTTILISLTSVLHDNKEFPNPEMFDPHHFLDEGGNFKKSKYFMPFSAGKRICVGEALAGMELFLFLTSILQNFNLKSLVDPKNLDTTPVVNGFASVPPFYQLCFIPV
CYP2C9 act = CYP2C9 (human) activation. P11712. recombinant CYP2C9, luciferin-H conversion, luminescence; hits give high values; factor 1 = untreated enzyme, 0 = blocked. activation factor at 5 µM. 96,000 tested, 1.4% active. AID 1024;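 active means activation factor of 2 or more for CYP2C9 at a 5 µM dose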;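 further: 0 = sulfaphenazole-blocked wells and 1 = vehicle-only wells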
PostGolgi yeast = growth inhibition of a yeast mutant, post-Golgi transport screen; 98,000 tested, 0.9% active; inhibition, % at 10 µM; post-Golgi transport phenotypic cell assay;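 further: yeast cells grown in 1536-well plates; yeast grown about 18 h at 30C before absorbance read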
CYP2C19 inhib = blocks human cytochrome P450 2C19; P33261; CYP2C19 Supersomes, luciferin-H EGE luminescence, 30 min; inhibition, % at 5 µM; 96,000 tested, 21% active; AID 778;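 active means CYP2C19 inhibition above a set limit at 5 µM in the primary screen, cut at about 50% in these data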;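 further: plate controls were negative control wells for no effect and 2.5 mM tranylcypromine positive control for full effect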
The depositor's hits bear a star; x = no result shown. Sampled rows, rich in hits. Any-hit rate of the full collection: about 32%. Unless noted, no stated cut-off is given here; in the data, active means inhibition above about 30%; inactive means the rest.

SMILES | CYP2C19 activ | PostGolgi ctrl | CYP2C9 inh | CYP2C9 act | PostGolgi yeast | CYP2C19 inhib
O=C(CSc1ncn[nH]1)Nc1ccc(Br)cc1F | 0.2 | -2 | 6 | 0.9 | -7 | 82*
Cc1ccc(CNC(=O)CSc2nc3ccccc3c(=O)n2CCCO)cc1 | 0.4 | -1 | 87* | 0.1 | -8 | 62*
COc1ccc(NC(=O)CNS(=O)(=O)c2cccs2)c(OC)c1 | 0.4 | -4 | 40 | 0.6 | 20 | 57*
Clc1ccc(-c2nc3ncccn3c2Nc2ccc3c(c2)OCO3)cc1 | 1 | 4 | -6 | 1.1 | -4 | 3
Cc1cccc(-c2nc(C#N)c(NC3CCCCC3)o2)c1 | 1.1 | 14 | 0 | 1 | 2 | -7
COc1cc(CN2CCN(c3cccc(C)c3C)CC2)cc(Br)c1O | 0.7 | -3 | 23 | 0.8 | -7 | 32
COc1ccc(O)c(C(=O)c2cnc3onc(C)c3c2)c1 | 0.2 | -8 | 38 | 0.6 | -27 | 83*
O=C(OCC#CCSc1nc2ccccc2o1)c1ccco1 | 0.3 | 7 | 57* | 0.4 | -12 | 74*
Cc1cccc(C)c1N1CCN(C(=O)Nc2ccc3c(c2)OCCO3)CC1 | 0.8 | 1 | 3 | 1 | 5 | 16
COc1ccc(N(CC(=O)Nc2ccc(S(=O)(=O)N3CCOCC3)cc2)S(=O)(=O)c2ccccc2)cc1 | 0.7 | 4 | 48 | 0.5 | 7 | 28
CN(CCNC(=O)CCNC(=O)Cn1ccc2ccccc2c1=O)Cc1ccccc1 | 1 | -1 | 9 | 0.9 | 3 | -4
C#CCOc1c(Br)cc(/C=N/O)cc1OCC | 0.5 | -4 | 72* | 0.3 | -1 | 47
Cc1ccc(CNC(=O)CSc2nc3ccccc3c3nc(C)nn23)cc1 | 0.8 | 21 | -98 | 2* | 4 | 23
O=C(NCCOC(=O)C1COc2ccccc2O1)C1COc2ccccc2O1 (centres undefined) | 0.1 | -4 | 69* | 0.3 | -7 | 88*
COc1ccc(-c2noc(CCCc3ccccc3)n2)cc1OC | 0.2 | 9 | 61* | 0.4 | -7 | 80*
Cc1ccc(Nc2nnc(SCC(=O)NCc3ccco3)s2)cc1 | 0.6 | -2 | 58* | 0.4 | -6 | 44
Cc1cccn2c(=O)c3cc(C(=O)NCCCn4ccnc4)n(C)c3nc12 | 0.7 | 6 | 60* | 0.4 | -5 | 32
Cc1nc2c(F)c(F)c(C(F)(F)F)c(F)c2[nH]1 | 0.4 | 20 | 27 | 0.7 | 8 | 61*
CN1CCN(c2nc(-c3ccncc3)nc3ccccc23)CC1 | 0.7 | -1 | 20 | 0.8 | -3 | 28
O=C(NCCN1CCCC1)c1cc(-c2ccncc2)nc2ccc(S(=O)(=O)N3CCOCC3)cc12 | 0.6 | -2 | 32 | 0.7 | 15 | 40
Cc1cc(C)nc(SCC(=O)Nc2ccc(S(=O)(=O)NCCO)cc2)n1 | 1 | 7 | 15 | 0.9 | -2 | 0
CCC(C)NC(=O)c1c(C)cc(=O)oc1C (centres undefined) | 1.1 | -5 | -21 | 1.2 | -2 | -13
COC(=O)c1c(N)c(C#N)c2n1CCCCC2 | 0.2 | 14 | 6 | 0.9 | 18 | 76*
O=S(=O)(c1ccccc1)N1CCCC1c1nc2ccccc2s1 (centres undefined) | 0.8 | 20 | 21 | 0.8 | -9 | 19
COc1ccc(N2CCN(C(=O)CSc3ccccc3N)CC2)cc1 | 0.4 | 2 | 69* | 0.3 | -5 | 58*
SMILES | CYP2C19 activ | PostGolgi ctrl | CYP2C9 inh | CYP2C9 act | PostGolgi yeast | CYP2C19 inhib
O=C(NN1C(=O)C2C(C1=O)C1C=CC2C12CC2)c1ccncc1 (centres undefined) | 0.5 | 2 | 28 | 0.7 | 1 | 52*
Cc1ccc(C)c(NC(=O)Cn2nc(C)c3ccccc3c2=O)c1 | 0.9 | x | 1 | 1 | x | 14
COc1cccc(C(=O)Nc2cc(C(F)(F)F)ccc2Cl)c1 | 0.7 | 1 | -174 | 2.7* | 2 | 32
O=C1C2C3C=CC(C3)C2C(=O)N1CN(Cc1ccccc1)CN1C(=O)C2C3C=CC(C3)C2C1=O (centres undefined) | 1 | 37* | 4 | 1 | -10 | 0
Cc1cccc(N2CSC3=C(C#N)C(c4ccc(C)o4)CC(=O)N3C2)c1 (centres undefined) | 0.6 | 2 | 86* | 0.1 | 5 | 42
Cc1sc(/N=C/c2ccccc2O)c(C#N)c1C | 0.7 | -2 | 1 | 1 | 4 | 27
CC(OC(=O)c1ccccc1NCc1ccco1)C(=O)Nc1ncc(Cl)cc1Cl (centres undefined) | 0.3 | 9 | 81* | 0.2 | -3 | 66*
Cc1ccc(CN2C(=O)CCC2(C)C(=O)NCc2cccnc2)cc1 (centres undefined) | 0.8 | -1 | 19 | 0.8 | 6 | 24
COc1ccc(OC)c(CC(NC(C)=O)C(=O)NC2CCN(c3nc(C)cc(C)c3C#N)CC2)c1 (centres undefined) | 0.8 | x | 9 | 0.9 | x | 24
O=C1CC(Nc2ccccc2)C(=O)N1Cc1ccccc1 (centres undefined) | 0.1 | 27 | 24 | 0.8 | -5 | 91*
O=C(NCc1ccco1)c1nnc(Cc2ccc(F)cc2)o1 | x | -2 | x | x | -5 | x
CC12CCC(C(=O)Nc3ccccc3Br)(C/C1=N\O)C2(C)C (centres undefined) | 1 | 10 | -18 | 1.2 | -3 | 3
O=C1/C(=C/c2ccccc2)NC(=S)N1C(c1ccccc1)c1ccccc1 | 0.9 | -1 | 60* | 0.4 | 1 | 15
COc1ccc(S(=O)(=O)N[C@@H](Cc2ccc(Cl)cc2)C(=O)N2CC[C@@]3(O)CCCC[C@H]3C2)cc1 | 0.6 | 8 | 31 | 0.7 | 3 | 44
Cc1ccccc1-c1nc(-c2cccnc2)no1 | 0.4 | 15 | 36 | 0.6 | 0 | 62*
Cn1c(=O)n(C)c2cc(S(=O)(=O)NCc3ccco3)ccc21 | 1 | 3 | -10 | 1.1 | 0 | -2
COC(=O)CN(c1cc(C(F)(F)F)ccc1Cl)S(C)(=O)=O | 0.4 | 5 | 2 | 1 | 0 | 56*
Cc1cccc(N(C)S(=O)(=O)c2cccc3nsnc23)c1 | 0.4 | 12 | -70 | 1.7 | 15 | 64*
CCN(CC)S(=O)(=O)c1ccc(Cl)c(C(=O)NC2CCCC2)c1 | 0.8 | 0 | 12 | 0.9 | 5 | 21
Cc1ccc(OCCCC(=O)N2CCOCC2)cc1 | 0.2 | 3 | -8 | 1.1 | -2 | 75*
CCN(CCCNC(=O)CC1Oc2ccc(C)cc2NC1=O)Cc1ccccc1 (centres undefined) | 1 | 8 | -1 | 1 | 3 | -4
CCCn1nnc(NC(=O)C(C)Oc2ccc(Cl)cc2Cl)n1 (centres undefined) | 0.7 | 7 | 21 | 0.8 | -1 | 26
CCOC(=O)c1c(C)oc2c1c(C=NCc1ccccn1)c(O)c1ccccc12 | 0.4 | 10 | 86* | 0.1 | 2 | 64*
CCCCn1c(-c2nn(C)c(C)c2Cl)n[nH]c1=S | 0.8 | 20 | 18 | 0.8 | 7 | 19
COc1ccc(NC(=O)/C(Cl)=C(/Cl)S(=O)(=O)Cc2ccc(C)cc2)cn1 | 0.6 | 84* | 53* | 0.5 | 97* | 36
COc1ccc(-c2cnn(C3CCS(=O)(=O)C3)c2N)cc1 (centres undefined) | 0.9 | -6 | 0 | 1 | 4 | 7
COc1cccc(C(=O)Nc2ccc(C(=O)O)cc2)c1 | 0.7 | -4 | 0 | 1 | 5 | 29
Cc1cc2c(n1-c1ccc(Cl)cc1)CC(C)(C)CC2=O | 0.5 | 36* | 5 | 1 | 4 | 48
CC(C)c1ncc(C(O)c2cccc3ccccc23)n1C (centres undefined) | 1 | -4 | 1 | 1 | 19 | 2
